Hits are enriched below; roughly 8.1% of the tested compounds scored in any of these assays.
SW480 rerep = A quantitative high throughput screen for small molecules that induce DNA re-replication in SW480 colon adenocarcinoma cells; SW480 DNA re-replication, Hoechst DNA content imaging, 48 h; Potency, µM (doses to about 46.1 µM), for inactives: top-dose re-replication activation, usual class: activators; hit rate 1.8% among 340,000; note: % of control where 0% means no effect; nearly all actives have a fitted effect of over 55% in size
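Compounds, transferred as 23 nL by pin tool, were incubated with cells for 48 hr; DNA content per nucleus was then quantified by Hoechst staining and fluorescence plate imaging.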
ELG1 DNA repair = qHTS screen for small molecules that inhibit ELG1-dependent DNA repair in human embryonic kidney (HEK293T) cells expressing luciferase-tagged ELG1; Potency, µM (doses to about 46.1 µM), without a hit: at the top dose activity change, negative = inhibition, most hits filed as inhibitors; hit rate 2.3% among 330,000; AID 504467, 2011; HEK293T ELG1-luciferase reporter, luminescence, 16 h; DNA damage induced by 5-fluorouridine; note: % is set by controls: 0 for no effect and ±100 for the full control effect; nearly all actives have a fitted effect of over 55% in size
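Overnight (16 hr) co-exposure of 2,000 cells/well to 5-fluorouridine and compound at 37 °C preceded detection. Luciferase was quantified via ONE-Glo luminescence; loss of signal denotes inhibition.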
KB-V1 MDR tox = qHTS assay for MDR1-selective chemotherapeutics: Primary screen using the drug-selected MDR subline cells KB-V1 | KB-V1 MDR cells viability, CellTiter-Glo, 72 h | Potency, µM (doses to about 46.1 µM), hits mostly cytotoxic | hit rate 3.4% among 400,000; note: % is set by controls: 0 for no effect and ±100 for the full control effect; nearly all actives have a fitted effect of over 60% in size
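Potencies derive from concentration-effect curves fitted to normalized luminescence (CellTiter-Glo) of KB-V1 cells treated for 72 h at 37 degrees C in phenol-red-free DMEM containing 10% FBS.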
MCF10A rerep = A quantitative high throughput screen for small molecules that induce DNA re-replication in MCF 10a normal breast cells; MCF 10A DNA re-replication, Hoechst nuclear intensity, 48 h; Potency, µM (doses to about 46.1 µM), for the others: at the top dose activity, positive = re-replication, usual class: activators; hit rate 2.9% among 350,000; AID 624296, 2012; note: % of control where 0% means no effect; nearly all actives have a fitted effect of over 50% in size
KB-3-1 tox = qHTS assay for MDR1-selective chemotherapeutics: Primary screen using the parental adenocarcinoma cell KB-3-1 | AID 1347075, 2019 | hit rate 1.4% among 400,000 | KB-3-1 viability, CellTiter-Glo ATP luminescence, 72 h | Potency, µM (top dose mostly 46.1 µM), usual class: cytotoxic; note: % is set by controls: 0 for no effect and ±100 for the full control effect; nearly all actives have a fitted effect of over 60% in size
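72 h, 37 °C compound treatment of KB-3-1 parental cells; CellTiter-Glo added, 10 min, luminescence read. Data corrected against DMSO-only plates and normalized before curve fitting.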
* hit, by the source's call; i = inactive; ? = inconclusive; . = not tested or not shown; ! = not confirmed by another sample; [ ] = another dose, or the depositor's remark. Calls come from the whole dose curve; as a rule, active = well fitted curve in the direction sought with a large enough effect; inconclusive = small, poorly fitted or top-dose-only effect, or another doubt; inactive = no such curve, though single readings can be large; an effect the other way counts as inactive or inconclusive. Potency is the fitted concentration of half-maximal effect.

SMILES	SW480 rerep	ELG1 DNA repair	KB-V1 MDR tox	MCF10A rerep	KB-3-1 tox
CCOC(=O)C(C)Sc1nc(N)c(NC(=O)c2ccc(OC)c(OC)c2)c(=O)[nH]1 (centres undefined)	-4%	2%	i	1%	i
O=C(CSc1nc2ccccc2c(=O)n1CCCN1CCOCC1)NCCc1ccccc1	1%	6%	i	4%	i
CCOc1ccc(NC(=O)CN(C)C(=O)c2ccccc2OCCOc2ccccc2)cc1OCC	0%	12µM*	2.3µM*	10%	i
Cc1[nH]c(C)c(C(=O)/C=C/c2ccc([N+](=O)[O-])cc2)c1C	?	-14%	i	12µM*	?
COc1ccccc1C(c1c(O)cc(C)n(Cc2ccco2)c1=O)N1CCCCC1 (centres undefined)	.	.	i	.	i
CCOc1ccc(=O)n(-c2ccccc2)n1	-12%	3%	i	-25%	i
COC(=O)c1ccc(OCCCCN(C)Cc2ccccc2)cc1	24%	0%	i	18µM*	?
Cc1ccc(C2CC2C(=O)NNC(=S)Nc2cccc(C)c2)cc1 (centres undefined)	?	1%	16µM*	?	i
CC1(C)CC(=O)C2=C(C1)OC(N)=C(C#N)C2CCc1ccccc1 (centres undefined)	-2%	4%	i	12%	i
COc1ccccc1N1CCN(/N=C/c2cc([N+](=O)[O-])ccc2Cl)CC1	-79%	-30%	i	0.58µM*	i
O=C(c1ccco1)N1CCN(C(=O)c2ccc(-c3ccc(Cl)cc3)o2)CC1	-26%	?	i	-4%	i
CCS(=O)(=O)Nc1ccc(C2=NN(C(=O)c3ccco3)C(c3ccco3)C2)cc1 (centres undefined)	?	?	?	9.2µM*	3.7µM*
O=C(OCc1nc2ccc(Cl)cc2n1CCO)c1ccccc1C(=O)c1ccccc1	2%	-1%	16µM*	-2%	i
CCOC(=O)c1c(C)c(C(=O)Nc2ccc(N(C)C)cc2)c(C)n1CC	10µM*	0%	4.1µM*	6.5µM*	7.3µM*
CCCn1c(CN2CCN(C(=O)OCC)CC2)nc2cc(NC(=O)CC)ccc21	6.5µM*	?	?	16µM*	9.2µM*
O=C(N/N=C\C=C\c1ccc([N+](=O)[O-])o1)c1cccs1	12µM*	-2%	i	8.2µM*	i
O=C(CN(c1ccc2c(c1)OCCO2)S(=O)(=O)c1ccccc1)NCc1ccc(Cl)cc1	5%	26µM*	3.7µM*	?	i
CCNc1nc(NC#N)nc(SCC(=O)OCC)n1	-3%	-3%	i	1%	i
CN(C)c1oc(/C=C/c2cccs2)nc1S(=O)(=O)c1ccccc1	23µM*	1%	i	18µM*	i
COc1cc(/C=C2\SC(=Nc3ccccc3OC)NC2=O)ccc1O	21µM*	?	?	8.2µM*	18µM*
COc1ccc(NCc2cc3cc(OC)ccc3[nH]c2=O)cc1	26%	?	18µM*	-7%	i
COc1ccc(C[C@H]2CN3C(=NC[C@H]3Cc3ccccc3)N2CCNC(=O)CCC2CCCCC2)cc1	0%	-2%	i	?	i
COc1ccnc(Oc2ccc(F)cc2)c1C#N	-7%	?	i	3%	i
CCOc1cccnc1Sc1ccccc1	-10%	.	i	?	?
O=C(O)c1ccccc1SCC(=O)N1CCc2ccccc21	27%	?	i	16µM*	i
SMILES	SW480 rerep	ELG1 DNA repair	KB-V1 MDR tox	MCF10A rerep	KB-3-1 tox
Fc1ccc(C2=Nn3c(Cc4ccccc4)nnc3SC2)cc1	-6%	0%	i	-2%	i
O=c1cc(N2CCc3ccccc32)[nH]c(=O)n1-c1ccc(Br)cc1	6%	15%	?	?	i
O=C(Cn1c(NCCCO)nc2ccccc21)c1cccc(Br)c1	?	11%	i	8%	i
NNC(=O)c1ccc(Cn2cc(Br)cn2)o1	-18%	1%	i	-2%	i
C=C(C)c1nc2cc(OC)c(OC)cc2c(=O)o1	-2%[9.22 µM]	-2%	i	?	i
COc1ccc(NS(=O)(=O)c2cccc(C(=O)N/N=C/c3c(F)c(F)c(F)c(F)c3F)c2)cc1	?	.	i	18µM*	i
CCCCC1(CC(=O)OCC)C(=O)N(c2ccccc2)N(c2ccccc2)C1=O	17%	-3%	4.6µM*	6%	i
CC(=O)Nc1nc2cc3c(cc2s1)OCO3	-1%	?	i	?	i
CCn1c(=O)c([N+](=O)[O-])c(N2CCN(Cc3ccc4c(c3)OCO4)CC2)c2ccccc21	-1%	15µM*	?	?	?
CCOc1ccc(NC(=O)c2cc(S(=O)(=O)N3CCCCC3)c[nH]2)cc1	0%	2%	i	2%	i
C=CCNC(=O)CCNS(=O)(=O)c1ccc(Br)cc1	0%	-1%	i	3%	i
O=C(NNC(=S)Nc1ccc(F)cc1)c1ccccc1OC(F)F	-11%	-21%	?	2%	i
CC1(C)Cc2c(c(N3CCCC3)nc3sc4c(N5CCN(CCO)CC5)ncnc4c23)CO1	?	8.2µM*	?	1%	i
CCCCC12CN3CC(C)(CN(C1)C31C(=O)N(C)c3ccc(C)cc31)C2=O (centres undefined)	15%	-31%	9.2µM*	21%	i
Brc1ccc2c(c1)OCCOCCOCCOCCOCCOCCO2	7%	-29%	6.5µM*	1%	i
COC(=O)c1ccc(C(=O)OC)c(NC(=S)N2CCCC(C)C2)c1 (centres undefined)	?	4%	18µM*	-91%	i
O=C(COc1ccccc1Cl)Nc1cc(Cl)ccc1O	5%	2%	i	-1%	i
CCOC(=O)N/N=C/c1c(C)nn(-c2cccc(C(F)(F)F)c2)c1Cl	5.8µM*	18µM*	2.6µM*	2.6µM*	2.1µM*
COc1ccc(C)cc1S(=O)(=O)NC1CCCCC1C (centres undefined)	-3%	5%	i	-3%	i
CN(N)C(=S)Nc1ccc(F)cc1	-3%	-8%	i	-1%	i

High-throughput results from PubChem BioAssay.
